Hit rate of the full screen: of about 410,000 compounds, about 530 (0.13%) were called active. Another 5% or so got no clear call; they are omitted. Calls follow the shape of the dose curve; as a rule, active = well fitted inhibition curve with a large enough effect; inconclusive = small, poorly fitted or top-dose-only effect, or another doubt; inactive = no such curve, though single readings can be large or run the other way. Only a selection was taken, and actives are over-represented in it overall.
Test: qHTS of GLP-1 Receptor Inverse Agonists: Cytotox Screen;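 also: loss of luciferase light is scored as toxicity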
Settings: HEK293 cAMP-luciferase reporter cells, luminescence, 24 h; series mostly up to 38.3 µM; activity change, negative = inhibition: at the top concentration
Description: The overall goal of this project was to develop a novel assay for discovering small molecule ligands for class B1 G protein-coupled receptors (GPCRs). Very few agonists (or inverse agonists) with generally weak activity for this entire group of physiologically important receptors are known to date. To establish proof-of-principle that this critical bottleneck can be overcome with a suitable screening approach, our studies focused on the class B1 receptor for glucagon-like peptide-1 (GLP-1R), a potential therapeutic target for diabetes and neurodegenerative disease.
The assay was developed using a cell-based functional readout. Toward this goal, stably transfected HEK293 cell clones were established that co-express (i) a cAMP-responsive luciferase reporter gene, and (ii) constitutively active GLP-1R that upon ligand interaction inhibit (inverse agonists) the luciferase activity. In addition, two control cell lines were developed: (i) one that express only the cAMP-responsive reporter gene to enable initial exclusion of GLP-1R independent effects of candidate probes; and (ii) one with the reported gene cloned with another constitutively active orphan receptor GPR119 to enable exclusion of GLP-1R independent inhibitor effects of candidate inverse agonists.
To that end, this assay was optimized for 1536-well format and screened against the MLSMR. Then the same collection was run in this cytotoxicity assay where inhibition was the undesired outcome.
NIH Molecular Libraries Probe Production Network [MLPCN]
NIH Chemical Genomics Center [NCGC]
PI Name: Martin Beinborn, Tufts Medical Center
Six ul of cell suspension (200 cells/uL in DMEM + 10% Nu serum + 1% pen-strep) is dispensed in a white solid 1536-well plate. The plates are incubated for 12 hours at 37 deg C at 5% CO2 followed by addition of 23 nL compounds. After 24 hr incubation at 37 deg C and 5% CO2, 3 uL of luciferase assay detection reagent is added. A luminescence read is obtained on the PerkinElmer Viewlux after 12 min incubation at room temperature.
For `O=C(Nc1nnc(-c2ccccc2)o1)c1cccc(S(=O)(=O)N2CCOCC2)c1`, the Potency was 10 µM (active). With `C=CCC[C@@H](Cc1ccc(F)cc1)C(=O)OC[C@H](Cc1c[nH]c2ccccc12)NC(=O)[C@@H](CC=C)CC(=O)N(CCO)Cc1ccccc1` the “activity change, negative = inhibition” value was 7.51% (inactive). For `C=CC(=O)Nc1ccc(Nc2ccnc(Nc3ccc(N4CCN(C)CC4)cc3)n2)cc1`, the Potency was 10 µM (active). In the case of `CCN(CC)CCCC(C)n1c2nc(=O)[nH]c(=O)c-2nc2cc(Cl)ccc21` (stereo not given), the “activity change, negative = inhibition” value is reported as 490% (inactive). With `Cc1cccc(Cn2cccc(C(=O)Nc3ccc4c(c3)OCCO4)c2=O)c1` the “activity change, negative = inhibition” value was 4.23% (inactive). For `Cc1nnc(NC(=O)c2cccn(Cc3cccc(F)c3)c2=O)s1`, the “activity change, negative = inhibition” value was 4.13% (inactive). With `O=C(c1cc(S(=O)(=O)N2CCOCC2)ccc1F)N1CCC2(CC1)OCCO2` the “activity change, negative = inhibition” value was -20.6% (inactive). With `c1cc2c(c(NC3=NCCCS3)c1)CCCC2` the “activity change, negative = inhibition” value was -18% (inactive). In the case of `O=C(Nc1ccc(Cl)cn1)Nc1cccs1`, the “activity change, negative = inhibition” value is reported as 49.1% (inactive). With `COc1cccc2sc3cc(NCC[C@@H]4CCCN4C)ccc3c(=O)c12` the “activity change, negative = inhibition” value was 221% (inactive). For `NC(=O)c1sc2nc3c(c(-c4ccccc4)c2c1N)CCC3`, the “activity change, negative = inhibition” value was 56.3% (inactive). For `Cc1cc(C)c2c(c1)cc(C)c1nnc(SCC(=O)Nc3cc(C)on3)n12`, the Potency was 10 µM (active). For `NS(=O)(=O)c1ccc(NC(=O)COC(=O)c2c3c(nc4ccccc24)/C(=C\c2ccc4c(c2)OCO4)CCC3)cc1`, the “activity change, negative = inhibition” value was 80.2% (inactive). For `COc1ccc(-c2nc3cnccn3c2NC2CCCCC2)cc1-c1cccc(Cl)c1`, the “activity change, negative = inhibition” value was 77.1% (inactive). With `CCC1(CC(C)c2ccccc2)C(=O)NC(=O)NC1=O` (stereo not given) the “activity change, negative = inhibition” value was 9.72% (inactive). In the case of `CCOC(=O)[C@]12Cc3cc(OC)ccc3[C@H]1N(C(C)C)C(=O)c1ccccc12`, the “activity change, negative = inhibition” value is reported as -28.2% (inactive). With `CCc1ccc(OCC(=O)N2CCN(CC(=O)Nc3ccccc3Cl)CC2)cc1` the “activity change, negative = inhibition” value was -14.3% (inactive). For `CCOc1ccc2nc(Nc3nc4ccc(NC(C)=O)cc4s3)sc2c1`, the “activity change, negative = inhibition” value was 37.9% (inactive). For `COc1ccccc1OC(=O)c1ccc(C)c(S(=O)(=O)N2CCOCC2)c1`, the “activity change, negative = inhibition” value was 0.53% (inactive). For `O=C1N[C@H](Cc2c[nH]c3ccccc23)COC(=O)[C@H](Cc2ccc(F)cc2)C/C=C\C[C@H]1CC(=O)N(CCO)Cc1ccccc1`, the “activity change, negative = inhibition” value was -58.3% (inactive). For `CC(C)c1ccc(C=NNc2ccc([N+](=O)[O-])cn2)cc1`, the “activity change, negative = inhibition” value was 44.1% (inactive). In the case of `O=C(Nc1ccc(OC(F)(F)F)cc1)c1ccc2c(c1)no[n+]2[O-]`, the Potency is reported as 11.2 µM (active). For `COc1ccc(CS(=O)/C(Cl)=C(/Cl)C(=O)Nc2ccc(OC)nc2)cc1` (stereo not given), the Potency was 3.98 µM (active). For `Nc1ccc(-c2sc(N)nc2-c2ccccc2)cc1`, the “activity change, negative = inhibition” value was 184% (inactive). In the case of `Cc1ccc(NC(=O)N(Cc2ccc3c(c2)OCO3)C2CCN(Cc3ccccc3)CC2)cc1F`, the “activity change, negative = inhibition” value is reported as -0.237% (inactive).
% is scaled to controls: 0 for no effect and ±100 for the full control effect; potency is read from the fitted curve at half-maximal effect.
